As usually defined, the AC50 is the concentration at which the activity in the assay is half-maximal.

Experiment [1] deals with Oxysterols receptor LXR-beta (Homo sapiens) (UniProt P55055). The experiment in a line: ATG_LXRb_TRANS: Attagene TRANS-FACTORIAL HepG2 Assay for human Liver X Receptor beta (LXRb) (AID 2282981; active means hit-call score of the fitted dose curve at least 0.9, where 1 is the maximum). The conditions noted are these: HepG2 Attagene TRANS GAL4-LXRb reporter, mRNA. Summed up: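 Multiplexed reporter assay, HepG2, 24 h dosing. Fluorescence of labelled RT-PCR products after capillary electrophoresis gives transcript level; positive fitting direction relative to DMSO.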
Sequence of Oxysterols receptor LXR-beta (Homo sapiens) (P55055 whole entry, looked up, the tested form may be a part): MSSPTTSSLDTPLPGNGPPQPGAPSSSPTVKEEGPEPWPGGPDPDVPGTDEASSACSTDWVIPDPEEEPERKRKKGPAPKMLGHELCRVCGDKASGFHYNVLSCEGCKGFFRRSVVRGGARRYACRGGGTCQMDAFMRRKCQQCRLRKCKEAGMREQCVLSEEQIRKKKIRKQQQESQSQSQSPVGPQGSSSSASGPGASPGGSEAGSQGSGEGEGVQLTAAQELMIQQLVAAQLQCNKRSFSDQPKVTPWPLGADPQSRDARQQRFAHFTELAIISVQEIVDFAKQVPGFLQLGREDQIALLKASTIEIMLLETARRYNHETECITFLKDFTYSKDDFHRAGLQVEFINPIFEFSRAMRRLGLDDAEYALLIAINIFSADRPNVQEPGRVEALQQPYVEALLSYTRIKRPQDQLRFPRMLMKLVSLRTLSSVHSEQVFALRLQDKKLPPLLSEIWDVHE

A short description of experiment [2]: ATG_M_32_TRANS: Attagene TRANS-FACTORIAL HepG2 Assay for M32 Transcription Factor (Internal Marker) (AID 2282984; active means hit-call score of the fitted dose curve at least 0.9, where 1 is the maximum;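 further: transcript level of a background control reporter unit measured by RT-PCR and capillary electrophoresis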). The conditions noted are these: HepG2 Attagene TRANS M32 internal marker reporter. The gist of the method: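 Internal-marker readout from a multiplexed transcription reporter panel. HepG2 cells were transfected with GAL4-UAS reporter units, treated 24 hours, and reporter transcript levels determined by fluorescence after RT-PCR and capillary separation.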

In experiment [3] the target is Transcriptional activator Myb (Homo sapiens) (UniProt P10242). In words: ATG_Myb_CIS: Attagene CIS-FACTORIAL HepG2 Assay for human Myeloblastosis (Myb) Proto-Oncogene Transcription Factor (AID 2282986). Particulars: HepG2 Attagene CIS-FACTORIAL Myb reporter transcription; actives raise or lower the signal. Summed up:
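Fluorescence signals from capillary electrophoresis of RT-PCR-amplified reporter cDNA give the read-out. Cells: HepG2 transfected with multiple cis-regulated reporter units. Exposure lasts 24 hours; DMSO defines baseline for gain or loss of signal.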

The target in experiment [4] is Nuclear respiratory factor 1 (Homo sapiens) (UniProt Q16656). In words: ATG_NRF1_CIS: Attagene CIS-FACTORIAL HepG2 Assay for human Nuclear Respiratory Factor 1 (NRF1) Orphan Gene (AID 2282987). Particulars: HepG2 NRF1 cis-element reporter, Attagene multiplex; actives raise or lower the signal. The gist of the method: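 Transcriptional reporter readout, one component of a 52-endpoint multiplexed HepG2 panel. Exposure 24 h; mRNA detected via RT-PCR and fluorescent capillary electrophoresis; fitting in both directions against DMSO.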
Sequence of Nuclear respiratory factor 1 (Homo sapiens) (Q16656 whole entry, looked up): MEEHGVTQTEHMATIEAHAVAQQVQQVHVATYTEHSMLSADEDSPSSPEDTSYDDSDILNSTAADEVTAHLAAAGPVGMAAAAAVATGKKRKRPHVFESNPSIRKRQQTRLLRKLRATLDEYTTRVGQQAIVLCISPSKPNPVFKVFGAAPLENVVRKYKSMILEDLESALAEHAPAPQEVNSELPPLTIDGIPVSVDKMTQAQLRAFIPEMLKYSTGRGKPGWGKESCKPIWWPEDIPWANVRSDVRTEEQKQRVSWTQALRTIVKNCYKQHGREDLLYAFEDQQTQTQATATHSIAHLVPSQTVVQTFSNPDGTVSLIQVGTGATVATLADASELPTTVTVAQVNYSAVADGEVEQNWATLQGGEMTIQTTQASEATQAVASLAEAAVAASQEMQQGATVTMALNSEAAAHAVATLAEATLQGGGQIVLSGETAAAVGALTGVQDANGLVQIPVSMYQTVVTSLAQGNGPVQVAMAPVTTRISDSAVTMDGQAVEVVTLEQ

In experiment [5] the target is Myc proto-oncogene protein (Homo sapiens) (UniProt P01106). In words: ATG_Myc_CIS: Attagene CIS-FACTORIAL HepG2 Assay for human Myelocytomatosis (Myc) Proto-Oncogene Transcription Factor (AID 2282990). Particulars: HepG2, Attagene cis-reporter transcription factor activity; actives raise or lower the signal. The gist of the method: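 Transiently transfected HepG2 cells bearing cis-promoter reporter units for endogenous transcription factors; 24 h exposure. Reporter mRNA measured by RT-PCR, 6-FAM primer extension, HpaI cut and capillary electrophoresis; bidirectional fit relative to DMSO.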
Sequence of Myc proto-oncogene protein (Homo sapiens) (P01106 whole entry, looked up): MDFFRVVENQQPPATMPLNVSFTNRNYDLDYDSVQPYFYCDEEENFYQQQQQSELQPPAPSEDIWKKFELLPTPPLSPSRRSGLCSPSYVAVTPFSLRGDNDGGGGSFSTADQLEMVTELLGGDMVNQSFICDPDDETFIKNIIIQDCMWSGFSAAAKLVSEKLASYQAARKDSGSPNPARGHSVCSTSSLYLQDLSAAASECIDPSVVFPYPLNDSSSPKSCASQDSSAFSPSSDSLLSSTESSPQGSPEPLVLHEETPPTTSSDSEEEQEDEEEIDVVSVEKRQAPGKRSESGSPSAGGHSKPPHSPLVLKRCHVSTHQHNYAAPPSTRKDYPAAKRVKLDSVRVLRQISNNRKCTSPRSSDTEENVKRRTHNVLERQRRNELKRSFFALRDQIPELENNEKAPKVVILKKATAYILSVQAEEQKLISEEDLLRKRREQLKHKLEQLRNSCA

The nature of experiment [6]: ATG_NRF2_ARE_CIS: Attagene CIS-FACTORIAL HepG2 Assay for human Nuclear Factor Erythroid 2 Related Factor 2 (NFR2) response to Antioxidant Response Elements (ARE) (AID 2282992). Particulars: HepG2 Attagene ARE/NRF2 reporter, transcription factor activity; actives raise or lower the signal. The gist of the method: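 Endogenous transcription factor activity in human liver HepG2 cells is tracked via a cis-element-driven reporter within a multiplexed set. mRNA induction is read by RT-PCR and capillary electrophoresis after 24 h, with DMSO as baseline.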

A short description of experiment [7]: ATG_Oct_MLP_CIS: Attagene CIS-FACTORIAL HepG2 Assay for human Octamer-Binding Transcription Factor (Oct) (AID 2282993). Particulars: HepG2 Attagene cis-factorial Oct reporter, mRNA; actives raise or lower the signal. Summed up:
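After 24 h compound exposure, transfected HepG2 cells were lysed for total RNA; reporter-specific cDNA was PCR-amplified, fluorescently labelled and sized by capillary electrophoresis. Bidirectional curve fitting used DMSO as baseline.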

Experiment [8] is described as follows: ATG_M_06_TRANS: Attagene TRANS-FACTORIAL HepG2 Assay for M06 Transcription Factor (Internal Marker) (AID 2282983; active means hit-call score of the fitted dose curve at least 0.9, where 1 is the maximum). The conditions noted are these: HepG2 Attagene TRANS M06 internal marker reporter. The gist of the method:
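Read-out: fluorescent reporter cDNA fragments resolved by capillary electrophoresis after RT-PCR and HpaI cut. Source cells were HepG2 carrying transfected multi-reporter GAL4 constructs, dosed 24 h. Increase over DMSO control analysed.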

The target in experiment [9] is Nuclear receptor subfamily 4 group A member 2 (Homo sapiens) (UniProt P43354). The experiment in a line: ATG_NURR1_TRANS: Attagene TRANS-FACTORIAL HepG2 Assay for human Nuclear Receptor Related Protein 1 (NURR1) (AID 2282985; active means hit-call score of the fitted dose curve at least 0.9, where 1 is the maximum). The conditions noted are these: HepG2 Attagene TRANS reporter, mRNA readout. The gist of the method:
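Endpoint: reporter mRNA increase relative to DMSO. HepG2 cells transfected with reporter units, treated 24 h; RNA processed by RT-PCR, labelling, HpaI digestion and capillary electrophoresis.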

Experiment [10] is described as follows: ATG_NFI_CIS: Attagene CIS-FACTORIAL HepG2 Assay for human Nuclear Factor I (NFI) (AID 2282989). The conditions noted are these: HepG2 cis-regulatory reporter, NFI response element transcription; actives raise or lower the signal. The gist of the method:
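Multiplexed cis-reporter system in human HepG2 cells reports native TF activity as reporter mRNA induction 24 h post-dose. Fragments labelled with 6-FAM, HpaI-digested and resolved by capillary electrophoresis; activity fitted both directions versus DMSO.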

A short description of experiment [11]: ATG_NF_kB_CIS: Attagene CIS-FACTORIAL HepG2 Assay for human Nuclear Factor Kappa B (NF-kB) (AID 2282991). The conditions noted are these: HepG2 Attagene cis-factorial NF-kB reporter mRNA; actives raise or lower the signal. Summed up:
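HepG2, transient multi-reporter transfection, cis promoter elements (endogenous TFs). 24 h exposure. Total RNA → RT → PCR → 6-FAM label → HpaI → CE. Gain/loss vs DMSO.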

In experiment [12] the target is Cellular tumor antigen p53 (Homo sapiens) (UniProt P04637). The experiment in a line: ATG_p53_CIS: Attagene CIS-FACTORIAL HepG2 Assay for human p53 Transcription Factor (AID 2282994). Particulars: HepG2 p53 cis-element reporter, Attagene mRNA; actives raise or lower the signal. Summed up:
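Steps: transfect HepG2 with multiplexed cis reporter constructs; dose chemicals 24 h; extract RNA, reverse-transcribe, PCR-amplify reporter sequences; FAM-label, HpaI-digest, resolve fragments by CE. Activity fitted both directions relative to DMSO.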

Experiment [13] concerns the target Hepatocyte nuclear factor 4-alpha (Homo sapiens) (UniProt P41235). The experiment in a line: ATG_HNF4a_TRANS: Attagene TRANS-FACTORIAL HepG2 Assay for human Hepatocyte Nuclear Factor 4 alpha (HNF4a) (AID 2282982; active means hit-call score of the fitted dose curve at least 0.9, where 1 is the maximum). Particulars: HepG2 HNF4a transactivation reporter, mRNA readout. The gist of the method: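 Endpoint reflects transcriptional activation of a GAL4-UAS reporter by an HNF4a-GAL4 chimera in transfected HepG2 cells, 24 h post-dosing. Fluorescence from RT-PCR products separated by capillary electrophoresis; DMSO baseline.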

A short description of experiment [14]: BSK_3C_TissueFactor: BioMAP Diversity Plus: 3C Assay for Tissue Factor Biomarker Activity (AID 2282997). The conditions noted are these: BioMAP 3C HUVEC, tissue factor biomarker readout; actives raise or lower the signal. Summed up: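 HUVEC, 3C system, 24 h post-dose; Tissue Factor by ELISA; bidirectional fit vs DMSO baseline.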
Experiment [15] is described as follows: BSK_3C_uPAR: BioMAP Diversity Plus: 3C Assay for Urokinase-type plasminogen activator receptor (uPAR) Biomarker Activity (AID 2282998). Particulars: BioMAP 3C HUVEC, uPAR biomarker ELISA; actives raise or lower the signal. Summed up:
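Values derive from bidirectional curve fitting relative to DMSO, which served as baseline of activity. uPAR was measured by ELISA in human umbilical vein endothelial primary cultures 24 h after compound addition.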
(ELISA stands for enzyme-linked immunosorbent assay.)

A short description of experiment [16]: BSK_3C_VCAM1: BioMAP Diversity Plus: 3C Assay for Vascular cell adhesion molecule 1 (VCAM1) Biomarker Activity (AID 2282999). Particulars: BioMAP 3C HUVEC, VCAM1 ELISA, cytokine-stimulated; actives raise or lower the signal. The gist of the method:
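HUVEC primary cells, 24 h compound exposure; VCAM-1 by ELISA; gain/loss of signal fitted bidirectionally vs DMSO baseline.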

Inconclusive results are not listed. The source made the active and inactive calls. How the source made its calls, unless noted: active means hit-call score of the fitted dose curve at least 0.9, where 1 is the maximum; inactive means score below 0.9.

Sequence of Nuclear receptor subfamily 4 group A member 2 (Homo sapiens) (P43354 whole entry, looked up): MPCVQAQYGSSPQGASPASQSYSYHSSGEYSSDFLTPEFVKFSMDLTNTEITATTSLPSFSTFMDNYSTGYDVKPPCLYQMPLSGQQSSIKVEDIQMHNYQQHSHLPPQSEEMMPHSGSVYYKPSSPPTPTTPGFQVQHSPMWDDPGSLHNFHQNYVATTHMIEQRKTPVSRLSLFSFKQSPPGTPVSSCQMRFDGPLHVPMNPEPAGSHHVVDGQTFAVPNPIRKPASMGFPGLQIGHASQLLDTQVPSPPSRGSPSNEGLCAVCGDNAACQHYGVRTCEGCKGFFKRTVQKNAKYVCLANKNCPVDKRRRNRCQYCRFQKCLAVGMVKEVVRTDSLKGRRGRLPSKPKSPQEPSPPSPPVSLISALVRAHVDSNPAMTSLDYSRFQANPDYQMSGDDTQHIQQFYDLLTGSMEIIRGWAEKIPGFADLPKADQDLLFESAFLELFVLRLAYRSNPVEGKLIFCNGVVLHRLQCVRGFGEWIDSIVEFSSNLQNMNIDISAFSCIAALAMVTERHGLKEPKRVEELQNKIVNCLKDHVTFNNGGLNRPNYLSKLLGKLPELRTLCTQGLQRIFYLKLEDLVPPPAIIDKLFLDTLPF
Sequence of Cellular tumor antigen p53 (Homo sapiens) (P04637 whole entry, looked up, the tested form may be a part): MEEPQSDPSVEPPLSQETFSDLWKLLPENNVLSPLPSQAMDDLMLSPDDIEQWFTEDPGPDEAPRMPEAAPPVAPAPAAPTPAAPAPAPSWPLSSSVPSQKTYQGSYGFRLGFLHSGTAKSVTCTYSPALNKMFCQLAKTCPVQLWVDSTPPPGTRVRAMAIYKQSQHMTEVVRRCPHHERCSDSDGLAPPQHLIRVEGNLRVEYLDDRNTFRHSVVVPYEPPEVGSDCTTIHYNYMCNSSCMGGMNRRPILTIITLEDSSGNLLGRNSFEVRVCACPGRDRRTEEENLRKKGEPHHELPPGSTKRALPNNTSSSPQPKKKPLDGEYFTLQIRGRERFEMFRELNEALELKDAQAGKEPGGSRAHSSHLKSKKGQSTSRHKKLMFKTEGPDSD
Sequence of Transcriptional activator Myb (Homo sapiens) (P10242 whole entry, looked up): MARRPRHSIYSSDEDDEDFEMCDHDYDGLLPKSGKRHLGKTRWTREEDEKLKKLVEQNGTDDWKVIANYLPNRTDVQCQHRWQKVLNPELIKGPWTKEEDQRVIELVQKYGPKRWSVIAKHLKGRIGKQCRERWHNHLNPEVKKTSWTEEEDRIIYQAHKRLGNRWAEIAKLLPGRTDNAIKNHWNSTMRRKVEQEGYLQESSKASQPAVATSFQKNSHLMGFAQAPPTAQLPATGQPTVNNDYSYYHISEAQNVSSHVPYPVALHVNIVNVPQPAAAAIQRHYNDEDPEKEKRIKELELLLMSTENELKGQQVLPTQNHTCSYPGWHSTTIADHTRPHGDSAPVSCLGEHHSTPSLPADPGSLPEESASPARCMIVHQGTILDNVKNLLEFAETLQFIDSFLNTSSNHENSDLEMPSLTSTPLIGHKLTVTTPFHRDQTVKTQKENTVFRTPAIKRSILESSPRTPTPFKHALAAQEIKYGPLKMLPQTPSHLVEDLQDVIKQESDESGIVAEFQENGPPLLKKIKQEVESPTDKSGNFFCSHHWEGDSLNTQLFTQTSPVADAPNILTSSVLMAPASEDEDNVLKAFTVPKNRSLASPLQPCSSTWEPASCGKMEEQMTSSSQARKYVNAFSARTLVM
Sequence of Hepatocyte nuclear factor 4-alpha (Homo sapiens) (P41235 whole entry, looked up, the tested form may be a part): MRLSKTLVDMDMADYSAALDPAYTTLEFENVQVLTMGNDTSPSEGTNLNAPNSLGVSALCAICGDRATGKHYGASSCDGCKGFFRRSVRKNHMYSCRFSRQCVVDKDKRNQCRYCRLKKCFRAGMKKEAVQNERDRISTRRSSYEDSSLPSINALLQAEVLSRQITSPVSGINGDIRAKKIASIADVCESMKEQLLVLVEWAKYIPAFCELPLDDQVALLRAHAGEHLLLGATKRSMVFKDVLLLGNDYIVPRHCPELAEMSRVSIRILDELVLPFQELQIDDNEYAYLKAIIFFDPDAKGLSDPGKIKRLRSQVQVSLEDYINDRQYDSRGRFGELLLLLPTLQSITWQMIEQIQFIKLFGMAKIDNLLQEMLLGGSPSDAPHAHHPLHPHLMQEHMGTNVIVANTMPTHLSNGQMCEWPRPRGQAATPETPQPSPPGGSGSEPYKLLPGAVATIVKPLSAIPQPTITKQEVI

For the molecule `CC(CO)c1ccccc1` (stereo not given), the molecule was classed as inactive in experiment [1], in [2], in [3], in [4], in experiment [5] and in experiment [6]. In [7], the molecule was called inactive.
With `CNC(=C[N+](=O)[O-])NCCSCc1ccc(CN(C)C)o1`, the call in [1], in experiment [8], in experiment [2], in [9], in experiment [3] and in experiment [4] was inactive. Moreover, the outcome in experiment [10], in experiment [5], in experiment [11], in experiment [6], in experiment [7] and in experiment [12] was inactive.
Take `CC1(C)CC(=O)CC(C)(C)N1`: the molecule was classed as inactive in experiment [1], in experiment [8], in [9], in [3], in experiment [4] and in experiment [10]. The result in experiment [5], in [6] and in experiment [7] was inactive.
`O=S(=O)(O)CCCN1CCOCC1`: the result in [13], in experiment [8], in experiment [9], in [3], in experiment [4] and in [5] was inactive. Besides, the outcome in [6], in experiment [7] and in experiment [12] was inactive.
On to `CC(=O)CCc1ccc(O)cc1`, for which the outcome in [1], in [8], in experiment [2], in experiment [3], in [4] and in experiment [10] was inactive. The result in experiment [5], in experiment [6] and in experiment [7] was inactive.
On to `CC(=O)Oc1c(C)c(C)c2c(c1C)CC[C@@](C)(CCC[C@H](C)CCC[C@H](C)CCCC(C)C)O2`, for which the outcome in [1], in experiment [13], in [2], in experiment [9], in [3] and in experiment [4] was inactive. The molecule was classed as inactive in [10], in experiment [5], in [6], in experiment [7] and in experiment [12].
`O=[N+]([O-])c1cc(N(CCO)CCO)ccc1NCCO`: the molecule was classed as inactive in experiment [13], in experiment [8], in [2], in [3], in experiment [4] and in [10]. The molecule was classed as inactive in [5], in [11], in experiment [6], in [7] and in experiment [12].
In the case of `CC(O)CNCC(C)O` (stereo not given), the molecule was called inactive in experiment [13], in experiment [8], in experiment [2], in experiment [3], in [4] and in experiment [10]. Besides, the outcome in experiment [5], in experiment [6], in [7] and in experiment [12] was inactive.
As for `CC(=O)OCC=C(C)CCC=C(C)CCC=C(C)C`, the molecule was called inactive in experiment [1], in experiment [8], in experiment [9], in experiment [3], in experiment [5] and in [7]. The outcome in experiment [14], in experiment [15] and in experiment [16] was inactive. Further, the AC50 in experiment [4] was 154 µM (active); in experiment [10], 157 µM (active); in experiment [6], 49.5 µM (active).
For the molecule `CCC(C)COC(=O)CC(C)C` (stereo not given), the result in [1], in [2], in experiment [3], in experiment [4], in [10] and in experiment [5] was inactive. Moreover, the call in experiment [11], in [6], in experiment [7] and in experiment [12] was inactive.
With `CC1=CC[C@@H]2C[C@H]1C2(C)C`, the outcome in [1], in experiment [8], in [9], in experiment [3], in experiment [4] and in experiment [10] was inactive. Further, the call in experiment [5], in experiment [11], in [6] and in [7] was inactive.

Values taken from PubChem BioAssay (EPA / NIEHS).
